The values that follow come from PubChem BioAssay.

The nature of assay [1]: E. coli DRC41 culture turbidity changes, primary screen, E. coli filamentation inducer project, strain DRC41, OD650, 48 h (AID 1152).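 Note: E. coli MC1000 strain DRC41 lacking acrAB efflux pump and sulA.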 The following applies: E. coli DRC41 (acrAB sulA), higher = more signal, called active from +8 up or from −8 down.
A short description of assay [2]: small-molecule binders of probe aLefty1, primary screen, biochemical, small-molecule microarray, 635/667 nm fluorescence (AID 1153).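 Note: score merges spot fluorescence with signal-to-noise ratio from the scanned slide images.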 The following applies: higher = more signal.
Assay [3] is described as follows: PSAC antagonists in infected red cells, primary screen, cell-based, P. falciparum Indochina, OD700, 1 h (AID 1154). To be noted: P. falciparum Indochina infected RBC osmotic lysis, higher = more signal, called active from +8 up or from −8 down.
Assay [4] is described as follows: PSAC antagonists in infected red cells, primary screen, cell-based, P. falciparum Indochina, OD700, 2 h (AID 1155).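 Note: lysis reports solute entry through the parasite surface anion channel PSAC; channel blockers reduce lysis of infected cells.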 To be noted: P. falciparum Indochina infected erythrocytes, osmotic lysis OD700; higher = more signal, called active from +8 up or from −8 down.
Assay [5] is described as follows: osmotic lysis modulators in infected erythrocytes, primary screen, PSAC antagonist project, cell-based, P. falciparum Indochina, OD700, 3 h (AID 1156). To be noted: higher = more signal, called active from +8 up or from −8 down.
Assay [6] can be described thus: PSAC antagonists in infected red cells, primary screen, cell-based, P. falciparum Indochina, OD700, 18 h (AID 1157). The following applies: P. falciparum Indochina infected erythrocytes, osmotic lysis OD700, 18 h; higher = more signal, called active from +8 up or from −8 down.
The nature of assay [7]: modulators of S6 phosphorylation in cells, primary screen, cell-based, A549, cytoblot, luminescence, serum-stimulated (AID 1158).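 Note: serum-stimulated A549 lung adenocarcinoma cells; signal is phosphorylated S6 detected by cytoblot immunostaining with HRP secondary.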 To be noted: A549 phospho-S6 cytoblot, 5 h, higher = more signal.
Assay [8] has as its target NADPH oxidase 2 (Homo sapiens) (UniProt P04839). The experiment in a line: NOX2-dependent H2O2 signal modulators, primary screen, NOX inhibitor project, cell-based, HEK293-NOX2, PMA-stimulated, Amplex Red fluorescence (AID 1159). Note: test concentration not given here. The following applies: 45 min, higher = more signal, called active from +8 up or from −8 down.
Assay [9] concerns the target NADPH oxidase 4 (Homo sapiens) (UniProt Q9NPH5). Briefly: NOX4-dependent H2O2 signal modulators, primary screen, NOX inhibitor project, cell-based, HEK293-NOX4, tetracycline-induced, Amplex Red fluorescence (AID 1160). To be noted: 45 min, higher = more signal, called active from +8 up or from −8 down.
The target in assay [10] is NADPH oxidase 5 (Homo sapiens) (UniProt Q96PH1). The experiment in a line: NOX5-dependent H2O2 signal modulators, primary screen, NOX inhibitor project, cell-based, HEK293-NOX5, Amplex Red fluorescence (AID 1161). The following applies: HEK293-NOX5, ionomycin, 45 min, higher = more signal.
Assay [11] in a line: A549 cell viability effects, profiling panel, calcein-AM fluorescence, 48 h, basal (AID 1162). Note: test concentration not given here. The following applies: higher = more signal.
Assay [12] is described as follows: adipocyte viability effects, profiling panel, cell-based, 3T3-L1 adipocytes, calcein-AM fluorescence, 48 h, basal (AID 1163). Note: test concentration not given here. To be noted: 3T3-L1 adipocytes viability, higher = more signal.
Assay [13] can be described thus: HepG2 cell viability effects, profiling panel, calcein-AM fluorescence, 48 h, basal (AID 1164). Note: test concentration not given here. To be noted: higher = more signal.
Assay [14] in a line: MM1S cell viability effects, profiling panel, calcein-AM fluorescence, 48 h, basal (AID 1165).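 Note: viability of MM1S multiple myeloma cells under basal unstimulated conditions; test concentration not given here.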 The following applies: higher = more signal.
Assay [15] is described as follows: basal RPMI8226 viability, no added stimulus, profiling panel, cell-based, calcein-AM fluorescence, 48 h, PK04 Diversity Set (AID 1166).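 Note: cells grown under basal conditions without added stimulus; test concentration not given here.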 To be noted: RPMI8226 myeloma viability, higher = more signal.
A short description of assay [16]: basal HepG2 mitochondrial membrane potential changes, profiling panel, cell-based, JC-1 fluorescence, 24 h, 100 nL compound (AID 1167). Note: test concentration not given here. The following applies: higher = more signal.
Assay [17] in a line: basal 3T3-L1 adipocyte mitochondrial potential changes, profiling panel, cell-based, JC-1 fluorescence, 3T3-L1 adipocytes, 24 h, 100 nL compound (AID 1168). Note: test concentration not given here. The following applies: JC-1 mitochondrial fluorescence, higher = more signal, called active from +8 up or from −8 down.
Assay [18] can be described thus: basal RPMI8226 mitochondrial membrane potential changes, profiling panel, cell-based, JC-1 fluorescence, 24 h, 100 nL compound (AID 1169). Note: test concentration not given here. The following applies: RPMI8226 myeloma, JC-1 mitochondrial potential fluorescence, higher = more signal.
Assay [19] can be described thus: basal MM1S mitochondrial membrane potential changes, profiling panel, cell-based, JC-1 fluorescence, 24 h, 100 nL compound (AID 1170). Note: test concentration not given here. To be noted: higher = more signal.
Assay [20] can be described thus: A549 lung cancer cell viability effects, profiling panel, resazurin fluorescence, 24 h, PK04 Diversity Set (AID 1171). Note: test concentration not given here. The following applies: higher = more signal, called active from +8 up or from −8 down.

Each structure is given as a SMILES string. Active and inactive are the calls of the source.

NADPH oxidase 4 (Homo sapiens), sequence (Q9NPH5 whole entry, looked up): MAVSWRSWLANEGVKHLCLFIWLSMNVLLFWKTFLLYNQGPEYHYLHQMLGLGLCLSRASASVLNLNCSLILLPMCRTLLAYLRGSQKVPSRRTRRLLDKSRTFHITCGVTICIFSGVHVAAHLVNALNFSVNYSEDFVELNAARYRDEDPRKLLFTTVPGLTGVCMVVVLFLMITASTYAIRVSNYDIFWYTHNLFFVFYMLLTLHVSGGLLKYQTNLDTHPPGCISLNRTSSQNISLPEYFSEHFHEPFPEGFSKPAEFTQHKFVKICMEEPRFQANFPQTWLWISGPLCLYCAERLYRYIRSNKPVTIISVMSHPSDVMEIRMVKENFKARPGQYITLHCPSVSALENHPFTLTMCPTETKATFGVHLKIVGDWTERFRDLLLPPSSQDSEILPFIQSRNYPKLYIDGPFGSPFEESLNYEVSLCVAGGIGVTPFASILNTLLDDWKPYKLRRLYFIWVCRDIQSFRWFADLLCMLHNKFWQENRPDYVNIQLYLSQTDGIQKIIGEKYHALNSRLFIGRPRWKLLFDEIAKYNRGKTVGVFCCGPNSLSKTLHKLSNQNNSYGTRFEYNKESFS
NADPH oxidase 2 (Homo sapiens), sequence (P04839 whole entry, looked up): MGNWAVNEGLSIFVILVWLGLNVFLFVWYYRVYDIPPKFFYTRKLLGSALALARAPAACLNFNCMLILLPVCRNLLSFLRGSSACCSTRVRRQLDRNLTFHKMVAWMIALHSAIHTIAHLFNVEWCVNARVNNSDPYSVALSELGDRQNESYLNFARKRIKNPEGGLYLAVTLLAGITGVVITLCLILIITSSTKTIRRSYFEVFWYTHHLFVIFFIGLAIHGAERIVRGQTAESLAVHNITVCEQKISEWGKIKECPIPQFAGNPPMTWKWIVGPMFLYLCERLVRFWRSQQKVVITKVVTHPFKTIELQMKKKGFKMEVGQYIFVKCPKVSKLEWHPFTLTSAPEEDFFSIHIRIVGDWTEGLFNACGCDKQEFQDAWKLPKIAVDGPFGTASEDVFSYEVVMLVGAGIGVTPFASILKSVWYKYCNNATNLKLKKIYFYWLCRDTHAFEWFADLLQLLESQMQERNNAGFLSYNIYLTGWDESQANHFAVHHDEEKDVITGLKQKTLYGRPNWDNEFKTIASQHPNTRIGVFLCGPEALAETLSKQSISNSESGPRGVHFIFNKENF
NADPH oxidase 5 (Homo sapiens), sequence (Q96PH1 whole entry, looked up): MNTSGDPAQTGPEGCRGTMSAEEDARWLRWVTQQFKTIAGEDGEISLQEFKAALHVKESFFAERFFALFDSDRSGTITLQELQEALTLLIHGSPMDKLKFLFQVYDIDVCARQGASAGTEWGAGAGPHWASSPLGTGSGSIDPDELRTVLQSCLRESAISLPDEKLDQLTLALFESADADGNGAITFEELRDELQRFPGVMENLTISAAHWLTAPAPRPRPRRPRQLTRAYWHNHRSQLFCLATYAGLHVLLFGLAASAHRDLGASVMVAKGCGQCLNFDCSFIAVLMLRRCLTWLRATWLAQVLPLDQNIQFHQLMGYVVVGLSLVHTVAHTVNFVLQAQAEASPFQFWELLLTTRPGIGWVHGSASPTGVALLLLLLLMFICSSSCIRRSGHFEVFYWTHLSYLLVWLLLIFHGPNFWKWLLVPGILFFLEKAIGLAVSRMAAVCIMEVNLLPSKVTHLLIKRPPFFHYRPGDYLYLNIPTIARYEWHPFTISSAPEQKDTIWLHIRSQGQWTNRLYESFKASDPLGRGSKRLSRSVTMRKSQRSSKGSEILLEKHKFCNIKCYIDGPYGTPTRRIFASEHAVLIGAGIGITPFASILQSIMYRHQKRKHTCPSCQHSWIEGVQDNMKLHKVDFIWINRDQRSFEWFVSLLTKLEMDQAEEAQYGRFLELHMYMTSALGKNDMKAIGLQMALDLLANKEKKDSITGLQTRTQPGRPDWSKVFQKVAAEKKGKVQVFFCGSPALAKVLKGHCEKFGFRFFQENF

Take `CCCCCCc1nc(-c2ccc(OC)nc2)cc2c1[Si](C(C)C)(C(C)C)OC2`: the z-score was -0.45 (inactive) in assay [1]; 2.62 (inactive) in assay [3]; 0.0409 (inactive) in assay [4]; -0.484 (inactive) in assay [5]; -0.179 (inactive) in assay [6]; 0.366 in assay [7]. The z-score in assay [8] was -4.66 (inactive); in assay [9] it was -2.14 (inactive); in [10], -4.22; in assay [11], -0.848; in [12] it was 0.608; in [13], 0.238. The z-score in assay [14] is -2.15; in assay [15] it was -3.11; in [16], -1.91; in assay [17], -0.191 (inactive); in assay [18], -0.791; in assay [19], -0.368. Also, the z-score in assay [20] was 0.552 (inactive). The molecule further registered a composite z-score in assay [2] of -0.103.

As for `CN(C)CCCC[C@@H]1NC(=O)[C@@H]2C[C@H](C(=O)NCc3ccc(F)cc3)[C@H](c3ccc(O)cc3)N2C1=O`, the z-score in [1] is -0.876 (inactive); in assay [3] it was 1.98 (inactive); in assay [4] it was 0.947 (inactive); in [5], -1.62 (inactive); in [6] it was 0.35 (inactive); in assay [7], 0.359. For the same molecule, the z-score in assay [8] was 0.391 (inactive); in [9] it was -0.25 (inactive); in assay [10], 0.714; in [11] it was -0.467; in assay [12], -0.904; in [13], 0.263. Moreover, the z-score in [14] is 0.135; in assay [15] it was -0.0865; in assay [16] it was 0.393; in assay [17], -0.0839 (inactive); in [18], -0.963; in assay [19] it was -0.187. The z-score in [20] is -0.454 (inactive). This molecule showed a composite z-score in [2] of -0.0501.

`COc1ccc(C#Cc2ccc3c(c2)[C@]2(C(=O)N3)[C@H](c3ccc(OCCO)cc3)N3[C@H](c4ccccc4)[C@H](c4ccccc4)OC(=O)[C@H]3[C@@H]2C(=O)O)cc1`: the z-score is 2.24 (inactive) in assay [1]; -1.39 (inactive) in assay [3]; -2.59 (inactive) in assay [4]; -6.7 (inactive) in assay [5]; -2.58 (inactive) in assay [6]; 1.6 in assay [7]. In addition, the z-score is -0.922 (inactive) in [8]; -1.55 (inactive) in assay [9]; -2.5 in assay [10]; 0.325 in assay [11]; 1.33 in assay [12]; 0.712 in assay [13]. For the same molecule, the z-score in assay [14] was -3.1; in assay [15], -4.59; in [16] it was -4; in assay [17], -4.96 (inactive); in assay [18], -1.19; in assay [19], -1.99. In assay [20], the z-score was 0.721 (inactive). This molecule also displayed a composite z-score in assay [2] of 1.4.

For `CC(C)C[C@H]1NC(=O)[C@@H](C)NC(=O)[C@@]23C(=O)N[C@@H](Cc4ccccc4)C2[C@H](C)[C@@]2(C)O[C@H]2C3/C=C/C/C=C\CNC1=O` (stereo not given in full), the z-score in assay [1] is -0.743 (inactive); in [3], 0.522 (inactive); in assay [4], -0.437 (inactive); in assay [5], -0.435 (inactive); in [6], -0.111 (inactive); in [7] it was -0.175. In addition, the z-score is -0.115 (inactive) in assay [8]; 1.11 (inactive) in assay [9]; 0.407 in [10]; 0.65 in assay [11]; 0.305 in assay [12]; -0.363 in assay [13]. Moreover, the z-score in assay [14] is -0.256; in assay [15], -0.64; in [16], -0.553; in assay [17], 0.023 (inactive); in assay [18], 0.471; in [19], 0.191. Besides, the z-score in assay [20] was -0.0639 (inactive). Besides, the composite z-score in assay [2] was -0.431.
